Results on four molecules are retold here after PubChem BioAssay (NCATS).

Where “and” joins values, the source holds several entries; their conditions need not be identical. Equal values may be shown once. Records with an inconclusive call do not appear. Calls of active or inactive are those of the source. Unless noted, the call rests on the fitted dose curve; in most records, active means well fitted curve in the direction sought with a large enough effect; inconclusive means small, poorly fitted or top-dose-only effect, or another doubt; inactive means no such curve, though single readings can be large; an effect the other way counts as inactive or inconclusive.

Test [1] is described as follows: AP1 Signaling Pathway (AID 357; active means well fitted curve in either direction with a large enough effect, not every such curve was filed as active; further: on the % scale 0 is the no-effect control and ±100 the full control effect). The method in brief: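 ME-180 cells with beta-lactamase reporter under AP-1 response element, stimulated with EC50 EGF; compounds tested in titration series, 5 h at 37 °C. CCF4 substrate added 2.5 h at room temperature; 460/530 nm emission ratio gave %activity and AC50.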
The target of test [2] is Cytochrome P450 1A2 (Homo sapiens) (UniProt P05177). The experiment in a line: p450-cyp1a2 (AID 410; calls by dose curve;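 further: -100% = full effect of reference inhibitor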). In short, it runs like this:
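Read-out is luminescence from luciferin produced by CYP1A2 demethylation of Luciferin-ME (100uM, at Km). Detection reagent stopped the 60 min NADPH-dependent reaction; signals were normalized to 57 uM furafylline.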

A short description of test [3]: NFAT Signaling Pathway (AID 444; active means well fitted curve in either direction with a large enough effect, not every such curve was filed as active;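 further: carbachol stimulus at about its EC50 of 1 µM final; on the % scale 0 is the no-effect control and ±100 the full control effect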). The following applies: Jurkat NFAT-bla M1, carbachol, beta-lactamase ratio, 5 h. In short, it runs like this: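 Jurkat cells with NFAT-driven β-lactamase reporter and co-expressed M1 receptor, stimulated with carbachol (final 1 uM, ~EC50), compound titration, 5 h at 37 °C. CCF4 loaded 1 h at RT; 460/530 nm ratio gave %activity and AC50.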

A short description of test [4]: Stat Signaling Pathway (AID 446; active means well fitted curve in either direction with a large enough effect, not every such curve was filed as active;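 further: ME-180 cervical cancer cells given 40 pM IL-6 alongside compound; SIE-controlled beta-lactamase reporter measured as 460/530 nm FRET emission ratio; on the % scale 0 is the no-effect control and ±100 the full control effect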). In short, it runs like this:
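Overnight-plated ME-180 cells bearing a STAT Inducible Element beta-lactamase reporter; 5 h co-exposure to compound and 40 pM IL-6; values normalized to 300 pM IL-6 and 125 nM JAK inhibitor controls.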

For test [5], the target named is Glucocorticoid receptor (Homo sapiens) (UniProt P04150). Kind of test: GR-GFP Redistribution (AID 450;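 active means compounds whose dose series gives a full or clear partial fitted curve of increased nuclear translocation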; further: potency means the concentration at half of the fitted maximal effect). The following applies: U2OS GR-GFP nuclear translocation, laser cytometry, 2 h.
Sequence of Glucocorticoid receptor (Homo sapiens) (P04150 whole entry, looked up, the tested form may be a part): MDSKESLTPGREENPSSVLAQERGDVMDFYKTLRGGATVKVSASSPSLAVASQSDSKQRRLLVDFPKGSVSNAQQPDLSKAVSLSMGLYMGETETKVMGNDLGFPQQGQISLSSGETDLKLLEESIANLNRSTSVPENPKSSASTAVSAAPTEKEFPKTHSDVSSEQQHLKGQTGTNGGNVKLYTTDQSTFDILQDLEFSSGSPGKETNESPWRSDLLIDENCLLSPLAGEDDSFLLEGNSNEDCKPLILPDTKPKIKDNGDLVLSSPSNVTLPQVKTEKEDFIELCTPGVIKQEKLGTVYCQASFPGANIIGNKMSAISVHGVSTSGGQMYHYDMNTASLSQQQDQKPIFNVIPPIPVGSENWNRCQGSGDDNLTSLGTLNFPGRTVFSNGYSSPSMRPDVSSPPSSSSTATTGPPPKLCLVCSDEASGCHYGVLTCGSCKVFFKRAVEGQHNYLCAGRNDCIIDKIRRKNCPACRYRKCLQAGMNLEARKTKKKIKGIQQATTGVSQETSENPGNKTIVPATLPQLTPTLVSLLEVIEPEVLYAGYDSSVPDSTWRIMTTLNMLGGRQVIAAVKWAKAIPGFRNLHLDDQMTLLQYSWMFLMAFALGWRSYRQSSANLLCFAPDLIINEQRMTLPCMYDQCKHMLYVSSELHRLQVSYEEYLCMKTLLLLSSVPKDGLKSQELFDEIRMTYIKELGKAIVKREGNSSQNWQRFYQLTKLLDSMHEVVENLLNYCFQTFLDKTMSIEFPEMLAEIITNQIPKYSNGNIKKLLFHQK
The target is the same in test [6]. Kind of test: GR-EFC Redistribution (AID 451; calls by dose curve; further: potency means the concentration at half of the fitted maximal effect). The following applies: CHO-K1 GR-EFC translocation, beta-gal luminescence, 2 h. In short, it runs like this: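 CHO-K1 cells expressing nuclear EA and GR-ED fragments of b-gal; compounds titrated up to 46 uM final, 2 h at 37 C. GR nuclear translocation read as complemented b-gal luminescence after 1 h RT detection.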

The target in test [7] is Mitogen-activated protein kinase 10 (Mus musculus) (UniProt Q61831). The experiment in a line: JNK3 AlphaScreen Assay (AID 530; active means well fitted curve in either direction with a large enough effect, not every such curve was filed as active;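 further: kinase came from lysate of stimulated human HepG2 cells; signal reports phosphorylation of biotinylated GST-cJun 1-79 at Ser73 with 10 µM ATP; on the % scale 0 is the no-effect control and ±100 the full control effect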). The method in brief:
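HepG2 lysate (IL-1b/TNFa pre-activated) + biotin-GST-cJun 1-79 + anti-pSer73 cJun; cpd titration, 15 min RT; ATP 10 uM start; Tris pH 7.6, MgCl2, DTT, vanadate; beads in EDTA buffer; AlphaScreen.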
For orientation: Alpha assays give light when donor and acceptor beads are brought close together.

Test [8] deals with 3',5'-cyclic-AMP phosphodiesterase 4B (Homo sapiens) (UniProt Q07343). Kind of test: qHTS Assay for Inhibitors of PDE-IV (AID 607; active means well fitted activation curve with a large enough effect in the main read-out, with a control signal flat, not every such curve was filed as active; further: % of control where 0% means no effect). In short, it runs like this: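 Live HEK293 cells with a modified cyclic nucleotide-gated (CNG) channel report intracellular cAMP via membrane-potential dye fluorescence (ex 535/em 590 nm). Endogenous PDE-IV was targeted. Compounds were tested at up to 22.9 uM final; RO 20-1724 100 uM served as control.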
Sequence of 3',5'-cyclic-AMP phosphodiesterase 4B (Homo sapiens) (Q07343 whole entry, looked up): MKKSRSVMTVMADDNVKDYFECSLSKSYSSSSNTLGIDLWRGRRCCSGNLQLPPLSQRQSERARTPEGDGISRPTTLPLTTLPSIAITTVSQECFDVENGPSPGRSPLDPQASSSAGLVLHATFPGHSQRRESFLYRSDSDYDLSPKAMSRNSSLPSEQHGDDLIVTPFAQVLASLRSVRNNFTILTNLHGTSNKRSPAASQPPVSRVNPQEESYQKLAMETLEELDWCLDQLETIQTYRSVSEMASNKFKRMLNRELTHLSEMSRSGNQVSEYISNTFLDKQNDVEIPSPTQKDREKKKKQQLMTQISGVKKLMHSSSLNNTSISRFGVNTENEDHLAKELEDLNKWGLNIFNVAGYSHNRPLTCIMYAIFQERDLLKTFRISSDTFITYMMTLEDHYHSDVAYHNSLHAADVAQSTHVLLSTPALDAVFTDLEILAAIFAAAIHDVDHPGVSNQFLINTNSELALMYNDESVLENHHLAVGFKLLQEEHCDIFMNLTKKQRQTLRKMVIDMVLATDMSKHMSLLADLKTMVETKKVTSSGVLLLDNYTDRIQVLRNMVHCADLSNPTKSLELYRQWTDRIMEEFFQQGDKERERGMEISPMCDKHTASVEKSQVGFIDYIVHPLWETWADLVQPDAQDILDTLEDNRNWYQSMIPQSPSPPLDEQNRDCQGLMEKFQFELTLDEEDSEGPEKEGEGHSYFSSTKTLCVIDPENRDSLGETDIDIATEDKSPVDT

The nature of test [9]: qHTS Assay for Lipid Storage Modulators (AID 1519; calls by dose curve). The following applies: Drosophila S3 cells, BODIPY lipid droplet/cell ratio, laser cytometry, cells loaded with oleic acid; for activity change, negative = inhibition: at 25.7 µM (top of the series). The method in brief: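 Cells seeded at 5,000 per well were treated with compounds over a concentration series and loaded with oleic acid (400 uM, as added). Lipid droplet fluorescence (488 nm excitation, 500-530 nm channel) was read by laser-scanning cytometry and normalized to 20 uM Triacsin C.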
Background: Quantitative high-throughput screening tests each substance at several concentrations.

The target in test [10] is Ubiquitin carboxyl-terminal hydrolase 1 (Homo sapiens) (UniProt O94782). Kind of test: Inhibitors of USP1/UAF1: Pilot qHTS (AID 504865).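 Further: rhodamine fluorescence freed from ubiquitin-rhodamine substrate followed over time; top concentration of the series differs between compounds; on the % scale 0 is the no-effect control and ±100 the full control effect; nearly all actives have a fitted effect of over 35% in size.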 The method in brief: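 1nM USP1/UAF1 + cpd, 15 min RT; start w/ Ub-Rho 150nM final; kinetic FL 480/540 nm, 6 reads q60 s. Buffer 50mM HEPES pH 7.8, 0.5mM EDTA, 1mM TCEP, 0.01% Tween-20, 0.1 mg/ml BSA.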
Sequence of Ubiquitin carboxyl-terminal hydrolase 1 (Homo sapiens) (O94782 whole entry, looked up): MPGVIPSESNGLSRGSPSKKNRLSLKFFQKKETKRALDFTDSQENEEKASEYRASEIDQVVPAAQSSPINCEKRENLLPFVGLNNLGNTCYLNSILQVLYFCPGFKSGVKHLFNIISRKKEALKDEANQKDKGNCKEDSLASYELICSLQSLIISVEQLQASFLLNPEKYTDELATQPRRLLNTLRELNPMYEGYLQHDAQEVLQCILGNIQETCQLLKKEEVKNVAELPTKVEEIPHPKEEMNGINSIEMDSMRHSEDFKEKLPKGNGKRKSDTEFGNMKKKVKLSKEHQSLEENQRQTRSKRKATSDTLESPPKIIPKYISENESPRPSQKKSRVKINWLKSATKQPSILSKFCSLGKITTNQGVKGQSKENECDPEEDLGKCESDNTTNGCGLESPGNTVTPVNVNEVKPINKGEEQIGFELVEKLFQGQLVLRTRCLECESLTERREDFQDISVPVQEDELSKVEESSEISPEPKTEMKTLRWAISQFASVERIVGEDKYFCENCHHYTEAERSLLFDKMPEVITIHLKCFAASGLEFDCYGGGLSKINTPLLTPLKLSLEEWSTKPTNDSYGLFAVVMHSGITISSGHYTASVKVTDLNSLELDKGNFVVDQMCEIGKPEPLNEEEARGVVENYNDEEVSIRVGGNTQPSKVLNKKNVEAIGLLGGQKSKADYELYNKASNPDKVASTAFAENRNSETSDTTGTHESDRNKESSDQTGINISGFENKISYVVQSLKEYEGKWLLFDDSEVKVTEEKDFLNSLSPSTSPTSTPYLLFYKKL
The target in test [11] is ATP-dependent 6-phosphofructokinase (Trypanosoma brucei brucei) (UniProt O15648). The experiment in a line: qHTS Assay to Find Inhibitors of T. brucei phosphofructokinase: hit validation (AID 492961). The method in brief: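 Inhibition of parasite PFK is measured as reduced ADP formation, quantified via luciferase after ATP depletion. Assay used 0.1 mM ATP, 0.5 mM F6P, 1.25 nM enzyme, 45 min incubation.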
Sequence of ATP-dependent 6-phosphofructokinase (Trypanosoma brucei brucei) (O15648 whole entry, looked up): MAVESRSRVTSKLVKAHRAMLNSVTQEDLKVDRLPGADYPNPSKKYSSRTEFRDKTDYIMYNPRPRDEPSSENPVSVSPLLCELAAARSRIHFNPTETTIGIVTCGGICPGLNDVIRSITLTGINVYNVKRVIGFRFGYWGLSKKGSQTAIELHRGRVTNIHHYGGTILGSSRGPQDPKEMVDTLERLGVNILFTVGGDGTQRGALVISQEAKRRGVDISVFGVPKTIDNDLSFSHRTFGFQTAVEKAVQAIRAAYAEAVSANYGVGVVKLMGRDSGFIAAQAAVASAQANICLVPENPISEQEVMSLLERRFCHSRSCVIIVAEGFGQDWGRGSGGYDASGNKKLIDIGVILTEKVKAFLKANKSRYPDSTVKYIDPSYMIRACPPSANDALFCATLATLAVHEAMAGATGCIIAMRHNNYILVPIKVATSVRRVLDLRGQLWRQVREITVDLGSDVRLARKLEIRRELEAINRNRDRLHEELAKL

Test [12] concerns the target Luciferin 4-monooxygenase (Photinus pyralis) (UniProt P08659). The experiment in a line: Biochemical firefly luciferase enzyme assay for NPC (AID 624030).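 Further: purified P. pyralis luciferase at 10 nM with luciferin and ATP substrate; 0% = DMSO and -100% = full luciferase inhibition by PTC124 control; nearly all actives have a fitted effect of over 70% in size.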 The method in brief: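 Purified P. pyralis luciferase at 10 nM in 50 mM Tris Acetate (final), luminescence read within 5 minutes of enzyme addition to compounds. Activity normalised to PTC124 versus DMSO; concentration-response curves classed by r2, magnitude and activity.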

Test [13] is described as follows: S16 Schwann cell PMP22 intronic element firefly luciferase assay (AID 624032).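 Further: plate controls were DMSO for no effect and PTC124 positive control mean for full effect; nearly all actives have a fitted effect of over 30% in size.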 The method in brief:
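Rat S16 Schwann cells stably carrying firefly luciferase driven by a PMP22 intronic element, in 10% FBS, treated 24 h at 37 C. ONE-Glo luminescence normalized to PTC124 control and DMSO (0%); curves classed by r2, magnitude and activity.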

A short description of test [14]: qHTS profiling for inhibitors of Plasmodium falciparum proliferation (AID 504749).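 Further: 0% = DMSO vehicle and full inhibition = artemisinin control; nearly all actives have a fitted effect of over 60% in size.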 The following applies: P. falciparum in erythrocytes, SYBR Green DNA, 72 h. In short, it runs like this:
(§1)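 SYBR Green fluorescence (ex 485 nm, em 535 nm) reports parasite DNA after 72 h compound exposure of infected red cells at 0.3% parasitemia, 2.5% hematocrit; signal normalized to 0.29 uM artemisinin and vehicle wells.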

For a further test, the system named is C2A. Described as above. To be noted: P. falciparum in erythrocytes, SYBR Green DNA, 72 h; series mostly up to 28.7 µM. The method in brief: as §1
In the next test the test system is CP192. The description is as above. The following applies: P. falciparum in erythrocytes, SYBR Green DNA, 72 h; series mostly up to 28.7 µM. In short, it runs like this:
as §1

Another test concerns CP262. The test is described as above. The following applies: P. falciparum in erythrocytes, SYBR Green DNA, 72 h; series mostly up to 28.7 µM. In short, it runs like this:
as §1

Another test concerns CP286. The description is as above. The following applies: P. falciparum in erythrocytes, SYBR Green DNA, 72 h; series mostly up to 28.7 µM. The method in brief:
as §1

The subject of another test is FAB9. Described as above. To be noted: P. falciparum in erythrocytes, SYBR Green DNA, 72 h; series mostly up to 28.7 µM. The method in brief: as §1
[15] abbreviates: measured here: cell count channel max response.
Where [16] appears, read: measured here: lipid channel max response.
The mark [17] stands for this setting: at 12.8 µM (top of the series), parasite line A.
[18] abbreviates: at 12.8 µM (top of the series), parasite line B.

Sequence of Cytochrome P450 1A2 (Homo sapiens) (P05177 whole entry, looked up): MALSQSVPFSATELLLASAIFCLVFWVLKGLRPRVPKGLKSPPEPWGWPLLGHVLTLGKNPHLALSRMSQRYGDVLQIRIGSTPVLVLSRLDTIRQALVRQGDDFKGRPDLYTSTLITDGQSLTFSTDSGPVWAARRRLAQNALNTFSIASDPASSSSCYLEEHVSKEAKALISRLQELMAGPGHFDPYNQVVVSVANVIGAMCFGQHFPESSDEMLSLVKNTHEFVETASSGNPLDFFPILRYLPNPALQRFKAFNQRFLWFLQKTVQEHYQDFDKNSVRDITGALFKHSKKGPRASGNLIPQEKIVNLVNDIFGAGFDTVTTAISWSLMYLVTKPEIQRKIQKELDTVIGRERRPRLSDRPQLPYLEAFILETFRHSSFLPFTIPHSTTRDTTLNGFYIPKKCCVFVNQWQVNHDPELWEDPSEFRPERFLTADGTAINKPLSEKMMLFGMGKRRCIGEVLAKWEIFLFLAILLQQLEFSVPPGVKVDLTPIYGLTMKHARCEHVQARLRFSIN
Sequence of Luciferin 4-monooxygenase (Photinus pyralis) (P08659 whole entry, looked up): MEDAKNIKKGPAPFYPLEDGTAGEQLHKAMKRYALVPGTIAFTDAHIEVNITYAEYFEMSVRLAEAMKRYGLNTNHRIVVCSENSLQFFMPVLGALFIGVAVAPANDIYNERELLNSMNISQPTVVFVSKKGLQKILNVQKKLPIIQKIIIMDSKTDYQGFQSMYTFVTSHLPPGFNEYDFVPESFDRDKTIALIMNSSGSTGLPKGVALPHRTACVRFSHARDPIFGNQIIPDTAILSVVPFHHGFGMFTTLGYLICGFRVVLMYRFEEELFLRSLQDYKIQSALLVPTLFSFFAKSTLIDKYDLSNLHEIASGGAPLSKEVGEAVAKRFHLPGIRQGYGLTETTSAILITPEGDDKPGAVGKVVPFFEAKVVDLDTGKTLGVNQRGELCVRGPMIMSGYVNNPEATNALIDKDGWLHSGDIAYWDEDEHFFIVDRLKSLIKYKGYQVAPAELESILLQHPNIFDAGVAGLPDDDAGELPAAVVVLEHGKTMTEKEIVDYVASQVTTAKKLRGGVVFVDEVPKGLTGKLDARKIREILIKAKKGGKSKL

As for `CNC[C@H](O)c1ccc(O)c(OC)c1`, the molecule was classed as inactive in [1], in test [4] and in test [7]. Further, the Potency entry in [2], in [8] and in test [10] was “inactive” throughout. Besides, the activity change, negative = inhibition is 3.38% (inactive) in test [3] (at 17.2 µM (top of the series)) and -0.567% (inactive) in test [9]. Besides, the Potency in test [5] and in [6] was > 20.6 µM (inactive) each time. The max response came out at 7.01% in test [9] (setting [15]) and 8.44% in test [9] (setting [16]).
On to `C[N+]1([O-])[C@@H]2CC(OC(=O)[C@@H](CO)c3ccccc3)C[C@@H]1[C@H]1O[C@H]12` (stereo not given in full), for which the result in [1], in test [4] and in test [7] was inactive. For the same molecule, the activity change, negative = inhibition in [3] (at 7.69 µM (top of the series)) was -78.2% (active); in test [3] (at 17.2 µM (top of the series)), -52.1% (active); in test [9] it was 0.148% (inactive). Further, the Potency in test [5] was > 20.6 µM (inactive) and > 46 µM (inactive); in test [6] it was > 20.6 µM (inactive) and > 9.22 µM (inactive). Also, the Potency result (in test [8]; in test [11]; in test [10]; in test [12]; in test [13]; in the test with C2A) was “inactive” in each case. For the same molecule, the Potency result in the test on CP192, in the test on CP262, in the test on CP286 and in the test with FAB9 was “inactive” each time. In addition, the max response stood at 26% in test [9] (setting [15]) and 27.4% in test [9] (setting [16]). For the same molecule, the activity, negative = inhibition in test [14] (setting [17]) is -0.201% (inactive); in test [14] (setting [18]) it was -5.73% (inactive); in [14] (at 28.7 µM (top of the series), parasite line A), 13.1% (inactive); in test [14] (at 28.7 µM (top of the series), parasite line B), 10.8% (inactive).
Regarding `C[C@H]1CN(C2CCC(C#N)(c3ccc(F)cc3)CC2)CC[C@@]1(C(=O)O)c1ccccc1` (stereo not given in full), the molecule was classed as inactive in [1], in test [4] and in test [7]. Besides, the Potency entry (in test [2]; in test [8]; in [11]; in test [12]; in test [13]; in the test with C2A) was “inactive” each time. In addition, the Potency entry with CP192, with CP262, in the test on CP286 and in the test with FAB9 was “inactive” throughout. For the same molecule, the activity change, negative = inhibition in test [3] (at 17.2 µM (top of the series)) was -14% (inactive); in test [9] it was -3.1% (inactive). In addition, the Potency in [5] and in test [6] was > 20.6 µM (inactive) each time. In addition, the max response is -19.6% in test [9] (setting [15]) and -20.8% in [9] (setting [16]). For the same molecule, the activity, negative = inhibition in test [14] (setting [17]) was 1.54% (inactive); in test [14] (setting [18]), 12.6% (inactive).
Regarding `CNC[C@H](O)c1ccc(O)cc1`, the molecule was called inactive in test [1], in test [4] and in [7]. The Potency result in test [2], in test [8], in test [11], in [10], in test [12] and in test [13] was “inactive” each time. Further, the Potency result with C2A, with CP192, in the test with CP262, with CP286 and with FAB9 was “inactive” throughout. The results for the activity change, negative = inhibition in [3] (at 17.2 µM (top of the series)), in test [3] (at 38 µM (top of the series)) and in [9] were -22.7% (inactive), 10.5% (inactive) and -0.0081% (inactive), respectively. Besides, the Potency in [5] is > 46 µM (inactive) and > 20.6 µM (inactive); in test [6], > 46 µM (inactive) and > 20.6 µM (inactive). Also, the figures for the max response in [9] (setting [15]) and in test [9] (setting [16]) were -14.8% and -11.6%, respectively. Also, the activity, negative = inhibition is 3.3% (inactive) in [14] (setting [17]) and 13.2% (inactive) in test [14] (setting [18]).
